Most compounds without a hit are left out; they make up all but 7.3% or so of the library.
HCMV inh: human cytomegalovirus inhibition; 410,000 tested, 4.5% active; activity change, negative = inhibition, % at 57.5 µM; HFF cells, HCMV-luciferase reporter, 72 h; active compounds read low; in the data active = activity change below about -60%; inconclusive = no clear call, values can overlap the other calls; inactive = above about -39%
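Steps: HFFs plated, 16 h 37C; compounds added; HCMV-luciferase added to MOI 1 PFU/cell; 72 h 37C; OneGlo reagent, 5 min room temperature; luminescence read, normalized to controls.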
Vaccinia mCherry: vaccinia inhibition (mCherry reporter) | Vaccinia virus mCherry reporter infection, fluorescence | Potency, µM (series often up to 36.5 µM), without a hit: top-dose activity change, negative = inhibition, most hits filed as inhibitors | 310,000 tested, 0.63% active; calls by dose curve; tested in A549 cells; also: potency is read from the fitted curve at half-maximal effect; nearly all actives have a fitted effect of over 35% in size
FMDV inh: antivirals against foot and mouth disease virus. AID 1159524. Potency, µM (doses to about 57.9 µM), for inactives: at the highest dose activity change, negative = inhibition, most hits filed as inhibitors. 410,000 tested, 1.2% active. FMDV antiviral cell-based qHTS; calls by dose curve; tested in HEK293T cells; also: read-out not given here; potency is read from the fitted curve at half-maximal effect; nearly all actives have a fitted effect of over 45% in size
Vaccinia Venus: vaccinia inhibition (Venus reporter) | Potency, µM (series often up to 36.5 µM), inactives show at the highest dose activity change, negative = inhibition, actives largely listed as inhibitors | Vaccinia virus Venus reporter expression, fluorescence | 330,000 tested, 0.46% active; calls by dose curve; tested in A549 cells; also: potency is read from the fitted curve at half-maximal effect; nearly all actives have a fitted effect of over 30% in size
HCV inhibitor: HCV inhibition. Huh7.5.1 HCVcc-Cre infection, luciferase reporter, 44 h. Potency, µM (top dose mostly 41.8 µM), inactives show top-dose activity change, negative = inhibition, actives largely listed as inhibitors. 340,000 tested, 3.4% active; active = well fitted inhibition curve with a large enough effect; inconclusive = small, poorly fitted or top-dose-only effect, or another doubt; inactive = no such curve, though single readings can be large or run the other way; also: potency is read from the fitted curve at half-maximal effect
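Cells seeded at 1,000/well and cultured 4 h, then compounds added followed by HCVcc-Cre virus (~0.5 moi). After 44 h further culture, luciferase substrate was added, plates held 15 min at room temperature, and luminescence read for 15 sec.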
* hit, by the source's call; i = inactive; ? = inconclusive; . = no result shown; ! = not confirmed by another sample; [ ] = another dose, or the depositor's remark. % is scaled to controls: 0 for no effect and ±100 for the full control effect.

SMILES	HCMV inh	Vaccinia mCherry	FMDV inh	Vaccinia Venus	HCV inhibitor
Cc1ccc(Cn2c(SCc3ccc(C(=O)N4CCCCCC4)cc3)nc3ccncc32)cc1	-24	-28%	-37%	?	.
COc1cc(-c2nnc(NC(=O)c3ccc(S(=O)(=O)N4CCOCC4)cc3)o2)cc(OC)c1OC	-2	.	.	.	.
CC(=O)N1CCc2cc(S(=O)(=O)NC(C(=O)NCc3ccccc3)C(C)C)ccc21 (stereo unspecified)	20	-11%	3%	0%	16%
C=CCn1cccc(/C=C/C(=O)c2ccc(C(C)(C)C)cc2)c1=S	8	?	25µM*	?	10µM*
COc1ccc2cc3c(N)nn(C(=O)c4cccc(F)c4)c3nc2c1	-81*	.	21%	.	-4%
Cc1ccc2c(c1)N=C(c1ccc(Cl)cc1)CO2	-102*	?	5%	?	-12%
COc1ccc(-c2csc(NC(=O)C3CC(=O)N(Cc4ccco4)C3)n2)cc1 (stereo unspecified)	-5	-23%	?	-12%	?
COC(=O)c1n[nH]n(-c2ccccc2)c1=O	-2	-4%	-6%	3%	.
CCOC(=O)CCCCCN1C(=O)c2cccc3cccc(c23)C1=O	-100*	.	-3%	.	-6%
COc1ccccc1C1CCCN1Cc1nc(-c2ccc(C)s2)oc1C (stereo unspecified)	-99*	?	-20%	36%	?
CCN1CCCC1CNC(=O)c1cnn(-c2nccc(-c3ccc(C)o3)n2)c1C1CC1 (stereo unspecified)	.	-16%	-8%	-7%	.
CC(C)(C)c1csc(NNC(=O)c2ccc(Cl)cc2)n1	-4	7.1µM*	1%	?	?
COc1ccc(-c2nnn(Cc3ccccc3F)n2)cc1	71	-11%[1.46 µM]	26%	-13%	11µM*
CCC(O)C1CCN(C(=O)c2cc(COc3ccc4ncccc4c3)on2)CC1 (stereo unspecified)	.	-18%	?	-24%	1.8µM*
C=CCN(c1ccccc1)S(=O)(=O)c1cccc(C(=O)O)c1	31	-10%	-21%	1%	7%
CCCCOC(=O)c1ccc(NC(=O)Cn2nnc3sc4c(c3c2=O)CCCC4)cc1	-9	-15%	-23%	-5%	.
Nc1cc(S(=O)(=O)N2CCCCC2)ccc1Oc1ccc(Cl)cc1	-66*	.	?	.	?
CCc1cccc(NC(=O)CCNS(=O)(=O)c2cc(Br)cnc2N)c1	-77*	.	28%	.	-1%
COc1ccc(S(=O)(=O)N2CCOCC2)cc1NC(=O)c1cc2c(s1)CCCC2	-69*	-17%	23%	-3%	5%
COc1ccc(-c2cc(C(=O)N3CCN(C(c4ccccc4)c4ccccc4)CC3)no2)cc1	-14	.	-14%	.	10µM*
Cc1ccc(NC(=S)N(CCCN2CCOCC2)Cc2ccccn2)cc1Cl	-39	-15%	-10%	-14%	-4%
COc1ccc(NC(=O)c2ccc3ccccc3n2)cc1S(=O)(=O)N1CCCCC1	99	-15%	12%	-5%	5.6µM*
COc1cc2c(cc1OC)n(CC(=O)c1cc(C)ccc1C)c(=O)n1nc(CCn3nc(C)cc3C)nc21	14	-6%	0%	-11%	.
CC(=O)c1cccc(NC(=O)c2ccc3c(=O)n4c(nc3c2)CCCCC4)c1	?	-2%	2%	-3%	?
CCCCN(C)C(=O)Cn1c(SCC(=O)Nc2ccc(C)c(C)c2)nc2ccccc21	-25	-16%	-4%	-9%	.
SMILES	HCMV inh	Vaccinia mCherry	FMDV inh	Vaccinia Venus	HCV inhibitor
COc1ccc(Cl)cc1NC(=O)Cn1ncc2c3ccccc3n(Cc3ccccc3)c2c1=O	-68*	-9%	5%	-11%	.
Cc1c(C(=O)Nc2ccc(OC(F)(F)F)cc2)sc2nc3n(c(=O)c12)CCC3	?	.	?	-27%	-18%
COc1cc(OC)cc(-c2cc3nc(C)c(CCC(=O)NCCc4cccc(C)c4)c(C)n3n2)c1	-36	-16%	-27%	-8%	.
CCOCCCNC(=O)c1ccc(-n2c(-c3ccccc3)cc3c2CCC(C)C3)cc1 (stereo unspecified)	-93*	-19%	-24%	-15%	.
O=C(Nc1cccc(NC(=O)c2ccccc2Cl)c1)c1ccc([N+](=O)[O-])o1	-98*	7.9µM*	-21%	?	10µM*
Cc1ccc(CN2CCOc3ccc(CN4CCC(Oc5cccnc5)CC4)cc3C2)o1	.	-10%	-16%	-8%	.
COc1ccccc1N(CC(=O)NCCSCc1ccc(C)cc1)S(=O)(=O)c1ccccc1	-15	.	?	.	13µM*
O=S(=O)(c1ccc(NC(=S)N/N=C/c2ccc(O)c(O)c2)cc1)N1CCOCC1	9	-14%	-9%	-18%	1%
O=C(c1ccc2c(c1)OCO2)N1C[C@H]2[C@@H](c3ccccc31)[C@H](CO)N2C(=O)CC1CC1	-6	.	.	.	.
CN(C)CCn1c2ccccc2c2nc3ccc([N+](=O)[O-])cc3cc21	-108*	i	6%	?	-58%
Cc1cccc(N2CCN(C(=O)C3CCN(S(=O)(=O)c4cccs4)CC3)CC2)c1C	20	?	20%	-20%	.
Cc1cc(N2CCOCC2)nc(SCc2c(Cl)cccc2Cl)n1	?	?	-14%	?	11µM*
CC(=NNC(=S)Nc1ccc(C)cc1)c1ccccn1	-94*	?	0%	?	?
Cc1ccc(NC(=O)CSc2nnc(C)n2CC2CCCO2)cc1 (stereo unspecified)	-28	.	-15%	.	17%
Cc1ccccc1NC(=O)c1sc2nc3c(c(-c4ccco4)c2c1N)CCC3	-12	i	-22%	-10%	4µM*
CCCC[n+]1c2ccccc2cc2ccccc21	?	-10%	28µM*	?	6.3µM*
COc1ccc(C2C(=O)N(C3CCC(C)CC3)CC(=O)N2CCC2=CCCCC2)cc1OC (stereo unspecified)	-25	-5%	-17%	-8%	.
O=C([C@@H]1C[C@@H](Sc2nc3ccccc3[nH]2)CN1CC1CCCCC1)N1CCOCC1	.	-7%	12%	-7%	.
COc1cccc(C2=NOC(C(=O)Nc3cc(C)on3)C2)c1 (stereo unspecified)	-102*	-12%	-13%	-14%	4%
C=CC[C@H](CC(=O)N(CCO)Cc1ccccc1)C(=O)N[C@H](COC(=O)[C@@H](CC=C)Cc1ccc(F)cc1)Cc1ccccc1	94	?	?	?	10µM*
CCOc1ccc(C2c3c(oc4ccc(C)cc4c3=O)C(=O)N2CCCN2CCOCC2)cc1 (stereo unspecified)	2	4%	17%	0%	.
CC(=O)Nc1ccccc1N(CC(O)Cn1c2ccccc2c2ccccc21)S(=O)(=O)c1ccc(C)cc1 (stereo unspecified)	-11	-22%	0%	?	11µM*
COc1ccc(C(=O)Nc2nc(CC(=O)NCCc3cccc(OC)c3)cs2)cc1	-9	i	?	-13%	?
Cc1cc(N2CCN(C(=O)Oc3ccc([N+](=O)[O-])cc3)CC2)c2ccccc2n1	?	5%	25µM*	-20%	.
CCOC(=O)C1CCCN(C(=O)c2ccc(S(=O)(=O)N3CCCC3)cc2)C1 (stereo unspecified)	10	-10%	-19%	-6%	?
FC(F)Sc1ccc(NC(=S)NCC2CCCCC2)cc1	-97*	.	9%	.	32µM*
O=C(CSc1ccc(-c2ccccn2)nn1)Nc1ccc(F)c(F)c1	-90*!	?	-28%	?	10µM*
O=C(CSc1nc(=O)n(Cc2ccccn2)c2c1CCC2)Nc1ccccc1	-7	-16%[7.34 µM]	13%	-11%[7.34 µM]	.
